# Test results as given in PubChem BioAssay (EPA / NIEHS).
# Where a structure was tested more than once in an assay, its records may differ in their call. Active and inactive are the calls of the source. The calls were made as follows: active = hit-call score of the fitted dose curve at least 0.9, where 1 is the maximum; inactive = score below 0.9.
# Read-out: Cytochrome P450 4A22 (Homo sapiens) (UniProt Q5TCH4)
# Assay: LTEA_HepaRG_CYP4A22: Life Technologies and Expression Analysis (LTEA) Assay for Cytochrome P450 4A22 (CYP4A22) using HepaRG (AID 2283495)
# Conditions: mRNA level, 48 h; actives raise or lower the signal
# Method: LTEA_HepaRG is a cell based, multiplexed-readout assay that uses HepaRG, a human liver cell line, with measurements taken at 48 hours after chemical dosing on a 96-well plate.LTEA_HepaRG_CYP4A22 is one of 102 assay component(s) measured in the LTEA HepaRG cell culture assay. It is a marker of NR mediated metabolism.Data from the assay component LTEA_HepaRG_CYP4A22 was analyzed into 1 endpoint. This assay endpoint, LTEA_HepaRG_CYP4A22, was analyzed with bidirectional fitting relative to DMSO as the negative control and baseline of activity. Using a type of inducible reporter, measures of mRNA induction for gain or loss-of-signal activity can be used to understand regulation of transcription factor activity. To generalize the intended target to other relatable targets, this assay endpoint is annotated to the cyp intended target family, where the subfamily is xenobiotic metabolism.
# A total of 1060 chemcials from the ToxCast library were tested in eight-point concentration-response experiments. Cell culture and cytotoxicity assays were conducted at Thermo Fisher Scientific's Custom Services facility (Madison, WI). A single lot of human HepaRG cells (Thermo Fisher Scientific, Frederick, MD) was used for the cell culture experiments. 96-well format collagen type I coated plates of human HepaRG cells were prepared using established methods. Briefly, cryopreserved HepaRG cells were thawed, plated at a density of approximately 100,000 cells/well in HepaRG Thaw, Plate, and General Purpose media (HPRG770, Thermo Fisher Scientific), and incubated for 48 hours. 0.5% DMSO was selected as vehicle control to balance the requisite need of DMSO in HepaRG cultures to maintain differentiation (for example, baseline metabolism, proportions of hepatocytes vs. cholangiocytes), while enabling further hepatic receptor pathway activation (for example, PXR and CAR) in response to chemical exposure. 48 hours after plating, the culture medium was replaced with HepaRG Serum-Free Incudtion Media. Cells were exposed to each test chemical in duplicate and maintained in CO2 incubators for another 48 hours. Chemical plates were thawed to room temperature and 200x concentrations of treatment groups were prepared. 8-point conentration-reponse curves were made with the highest exposure at 100 uM, followed by half-log dilutions, all in 0.5% DMSO. Each test plate contained variouse controls, induction positive controls (1mM phenobarbital), cytotoxicity positive controls ([…] aflatoxin B1), vehicle controls (0.5% DMSO), and total lysis controls (0.5% DMSO). Cell morphology images were taken using an Essen IncuCyte FLR automated microscope, with six 96-well plates imaged in about 24 minutes. Images were captured and exported and JPEG files. Spent culture media was transfered to black-well plates for the LDH assay, and remaining media was sorted at -80 C for later use. Cells were treated with RLT buffer and frozen until shipped for gene expression analysis. Total RNA was isolated from the cell suspension in 75 uL of Buffer RLT (Qiagen, Germantown, MD 20874) by Quintiles/Expression Analysis (Durham, NC) using a custom isolation procedure. Total RNA from each plate well was transferred to a preamplification plate. Fluidigm's 96.96 Dynamic ArrayTM (Fluidigm, Amsterdam, the Netherlands) technology was used for gene expression analyses by quantitative reverse transcription polymerase chain reaction (qRT-PCR, performed by Quintiles/Expression Analysis, Durham, NC)89. Standard TaqManTM Assays (Applied Biosystems/ThermoFisher Scientific, Foster City, CA) were used to assess the expression of 93 genes selected based on their selectivity and sensitivity to important hepatic receptors known to be modulated by environmental chemicals; importance in human hepatocyte functionality; and hepatotoxicity. […]
SMILES,outcome,AC50
CCOC(=O)CC(SP(=O)(OC)OC)C(=O)OCC (stereo not given),inactive,–
CCOP(=O)(SC(C)CC)N1CCSC1=O (stereo not given),–,12.6 µM (active)
O=[N+]([O-])c1cc(C(F)(F)F)c(Cl)c([N+](=O)[O-])c1Nc1ncc(C(F)(F)F)cc1Cl,–,23.1 µM (active)
CCc1cnc(C2=NC(C)(C(C)C)C(=O)N2)c(C(=O)O)c1 (stereo not given),inactive,–
CC(C)[C@H](C(=O)O[C@H](C#N)c1cccc(Oc2ccccc2)c1)c1ccc(Cl)cc1,inactive,–
CCCOCC(=Nc1ccc(Cl)cc1C(F)(F)F)n1ccnc1,–,15.8 µM (active)
CNc1cnn(-c2cccc(C(F)(F)F)c2)c(=O)c1Cl,inactive,–
C=C(C)[C@H]1Cc2c(ccc3c2O[C@@H]2COc4cc(OC)c(OC)cc4[C@@H]2C3=O)O1,–,0.834 µM (active)
CCOP(=S)(OCC)OC(Cl)C(Cl)(Cl)Cl (stereo not given),inactive,–
CC(C)N(C(=O)SCC(Cl)=C(Cl)Cl)C(C)C,inactive,–
CCCSP(=O)(OCC)Oc1ccc(Br)cc1Cl (stereo not given),inactive,–
C#CCC1=C(C)C(OC(=O)C2C(C=C(C)C)C2(C)C)CC1=O (stereo not given),–,81.5 µM (active)
CCOP(=O)(NC(C)C)Oc1ccc(SC)c(C)c1 (stereo not given),–,19.5 µM (active)
CCCCOC(=O)c1ccccc1C(=O)O,inactive,–
CCOP(=S)(OCC)SCCSCC,inactive,–
CCOP(=S)(OCC)Oc1ccc([N+](=O)[O-])cc1,inactive,–
CN(C)NC(=O)CCC(=O)O,inactive,–
CCC(=NOC/C=C/Cl)C1=C(O)CC(C2CCOCC2)CC1=O (stereo not given),inactive,–
CC(C)=CC1C(C(=O)OCN2C(=O)C3=C(CCCC3)C2=O)C1(C)C (stereo not given),inactive,–
CCNc1nc(Cl)nc(NC(C)(C)C#N)n1,inactive,–

SMILES,outcome,AC50
CCCCOC(=O)[C@@H](C)Oc1ccc(Oc2ccc(C#N)cc2F)cc1,–,18.7 µM (active)
Nc1nc(N)nc(NC2CC2)n1,inactive,–
CNC(=O)Oc1cccc2c1OC(C)(C)O2,inactive,–
CC(=NC#N)N(C)Cc1ccc(Cl)nc1,inactive,–
S=C1NCCN1,inactive,–
CNC(=O)ON=C(C)SC,inactive,–
CC1=NNC(=O)N(/N=C/c2cccnc2)C1,inactive,–
CC(Oc1cccc(Cl)c1)C(=O)O (stereo not given),inactive,–
CCOP(=S)(OCC)Oc1ccc2c(C)c(Cl)c(=O)oc2c1,–,50 µM (active)
CN(C)[C@@H]1C(=O)C(C(N)=O)=C(O)[C@@]2(O)C(=O)C3=C(O)c4c(O)cccc4[C@@](C)(O)[C@H]3[C@H](O)[C@@H]12,inactive,50 µM (active)
O=C(O)c1cc(Oc2ccc(C(F)(F)F)cc2Cl)ccc1[N+](=O)[O-],inactive,–
CC(C1CC1)C(O)(Cn1cncn1)c1ccc(Cl)cc1 (stereo not given),–,44.9 µM (active)
CCC(CC)Nc1c([N+](=O)[O-])cc(C)c(C)c1[N+](=O)[O-],inactive,–
COP(=O)(NC(C)=O)SC (stereo not given),inactive,–
COc1cc(OC)nc(Sc2cccc(Cl)c2C(=O)O)n1,inactive,–
CC1(C(=O)Nc2ccc(O)c(Cl)c2Cl)CCCCC1,inactive,–
CCCCSP(=O)(SCCCC)SCCCC,–,68.1 µM (active)
COP(=O)(OC)OC(Br)C(Cl)(Cl)Br (stereo not given),inactive,–
CCOP(=O)(OCC)Oc1cc(C)nc(C(C)C)n1,inactive,–
